{
  "source": "the supplement of paper PMC6555819",
  "data": [
    {"test_system": "VDR:RXRa (NR concentration 270 nM, RXRa partner concentration 90 nM)", "assay": "PBM binding z-score (relative to random genomic background probes); higher = stronger binding; sequences stand for … in GC…GCGATTGACAGCGTAGAATGAAGG", "protocol": "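Protein-binding microarray (Agilent 4x180K custom design, double-stranded 60-nt probes: 5' GC cap, 34-nt variable region, 24-nt constant primer region; full probe sequence given). Purified or IVT nuclear receptor:RXRα heterodimers (3:1 NR:RXRα, mostly 270:90 nM) or homodimers were incubated for 1 h in PBS with 2% milk and no ligand, then detected with Alexa488 antibodies. Fluorescence from o1-orientation probes (~5 replicates averaged) was converted to z-scores against 500 random hg19 background probes. Variable regions are seed direct-repeat (DR0–DR5) sites, all their single-nucleotide variants and half-site ablations.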", "values": [
      {"sequence": "TCGAGTAGGTTAGTCGGCGCATTCAGCCAACATA", "PBM binding z-score": -0.0837},
      {"sequence": "CCTACTGGGCCAGGGTCATTGATCAGTCAAAGCA", "PBM binding z-score": 3.14},
      {"sequence": "ATCGAAAGGTCGTGAGGTGAGCATACAGAAAGGC", "PBM binding z-score": 3.19},
      {"sequence": "ATCGAAAGGTCGAGGTGGGTATAGAGAAAGGGAA", "PBM binding z-score": 3.34},
      {"sequence": "CGTCCAAGGTCAAGGTTAGTGAAAGAGACTCGAA", "PBM binding z-score": 3.93},
      {"sequence": "TCATATAGGTAAATACTAGGTGAAAGTCCGATCT", "PBM binding z-score": 1.19},
      {"sequence": "CCTATTAGTTGACCATAAGGTCAACCGAAGCTCG", "PBM binding z-score": 3.95},
      {"sequence": "CCTAGCAGGCCAATCTGAGTCACTCAAGGCTTGA", "PBM binding z-score": -0.947},
      {"sequence": "TAGCCTAGGTCTTTGGGCCAGTATAGTACGCATC", "PBM binding z-score": -0.592},
      {"sequence": "ATAAGTAGGTTATCGGGTCATTCAGTTTGCGCAT", "PBM binding z-score": 5.16},
      {"sequence": "CGTCCAAGGTCAGCAGGCCAGTGAAAGCGACGTG", "PBM binding z-score": 2.58},
      {"sequence": "CCGACTGGGGCATAAGGTTACGATAAGCCAGCCC", "PBM binding z-score": 0.321},
      {"sequence": "ACTATTAGTAGACTTAGGGCAACCGATACGACGC", "PBM binding z-score": -0.00967},
      {"sequence": "CGTCAAAGTTCAACTAAAGTAACGTAAAGCACGC", "PBM binding z-score": 4.08},
      {"sequence": "GCGACTGGGGCATCAGCAGGTGACCATAACTTAA", "PBM binding z-score": -0.635},
      {"sequence": "GCGACTGCGGCATCAGCAGGTTACCATAACTTAA", "PBM binding z-score": -0.5},
      {"sequence": "CCGACTGGGGCAAAGGTAACCATACTCAGTACGA", "PBM binding z-score": 0.122},
      {"sequence": "AATACAGGGTCACTAGGCCATAGTAGGTACGAAT", "PBM binding z-score": 4.25},
      {"sequence": "TCTCGGAGGACACGAAAGGTCAGAGTTCGACATC", "PBM binding z-score": 4.18},
      {"sequence": "TCGAGTAGGTTAGGGGCATTTAGAATGGCGTCGA", "PBM binding z-score": 0.556},
      {"sequence": "CCTACTGGGCCAATGGTCATTGATTCCAATGCTC", "PBM binding z-score": -0.314},
      {"sequence": "TCTACTAGTTGAAGGGCAACCGACGAGTCCGTTT", "PBM binding z-score": 0.635},
      {"sequence": "TGAACGAGGTTAAAGATCAGGGAACGTGGCGTCG", "PBM binding z-score": 1.8},
      {"sequence": "CCAGACAGGAGAAAGGTAACTCAGTCTGGTACGC", "PBM binding z-score": 0.0971},
      {"sequence": "TCTAGTTGCTCACGGAGGTCACACACGACGGGTA", "PBM binding z-score": 3.64},
      {"sequence": "GGAACGAGGGCAAAGTTTATAGCATCTGTCGACG", "PBM binding z-score": 1.92},
      {"sequence": "ACAGACAGGTGATGCAGGTAACTCAGGCTATCAT", "PBM binding z-score": -0.283},
      {"sequence": "TAGCCCAGGTCATGCGGGCCAGTATAGTGTCGGC", "PBM binding z-score": 3.7},
      {"sequence": "AGAACGAGGGCAATGAGTTGATACCACGGGTGGC", "PBM binding z-score": 5.25},
      {"sequence": "CAGCCTAGGTAAGGGCCAGTATAGGAGGAACGTT", "PBM binding z-score": -0.84},
      {"sequence": "ATACCAAGGTGATCGTGAGGTCATTGATACTAAC", "PBM binding z-score": 5.31},
      {"sequence": "ACTAGCTGGTCAGCTGAGGTCACACACAATTCGG", "PBM binding z-score": 4.56},
      {"sequence": "ACAGACAGGTGAGTGACGGTAACTCAGCTGGACG", "PBM binding z-score": -0.336},
      {"sequence": "AGAACGAGGGCACGCTGAGTTGATAGCTGAGTAG", "PBM binding z-score": 2.04},
      {"sequence": "CATCAAAGTTCAACTAAGGTAACGTAAAGCACGC", "PBM binding z-score": 4.98},
      {"sequence": "CCTACTGGGCCAAAAAGGTCTTTGATGCCGATAA", "PBM binding z-score": -0.154},
      {"sequence": "AATGCAGGGTCATCGTAGGCCAGAGTACGCACAG", "PBM binding z-score": 5.1},
      {"sequence": "TAGCCTGGGTCATGCGGGCCAGTATAGTGTCGGC", "PBM binding z-score": 3.07},
      {"sequence": "CAAACTAGGTCAAAGGTCAAAGTGGAGCCAACCA", "PBM binding z-score": 6.72},
      {"sequence": "ATATGTAGGTTAAGTGTCATTCAGGTTGGTTCGC", "PBM binding z-score": 2.28}
    ]}
  ]
}
